33 compounds from PubChem BioAssay (EPA / NIEHS) can be followed below.

The structures appear in SMILES notation. Where “and” joins values, the source holds several entries; their conditions need not be identical. Identical values can stand only once. Some compounds were tested as several samples or in several runs, with calls that do not always agree. Calls of active or inactive are those of the source. Rule for the calls: active = hit-call score of the fitted dose curve at least 0.9, where 1 is the maximum; inactive = score below 0.9.

The nature of the assay: CCTE_Shafer_MEA_dev_network_spike_peak: CCTE's Neural Network Formation Assay for Mean Number of Electrodes in Network Spike, Shafer Lab (AID 2284049). The method, then: CCTE_Shafer_MEA_dev assay is conducted using Axion Biosystems 48 well microelectrode array (MEA) plates and Maestro recording system. Each well of the MEA plate contains a grid of 16 microelectrodes embedded in the culture surface. Electrically active cells, such as neurons, can be cultured over the electrodes, and electrical activity in these cells can be recorded extracellularly. The spontaneous firing of neurons is captured from each electrode on a microsecond timescale providing both temporally and spatially precise data. […] The CCTE_Shafer_MEA_dev assay uses primary cultures of rat cortical neurons. Recordings are made on days post-plating 5, 7, 9 and 12. As these cultures mature over time, neural networks develop functional activity and form cohesive networks in which electrical activity can be highly coordinated. CCTE_Shafer_MEA_dev_network_spike_peak is 1 of 19 assay components of the CCTE_Shafer_MEA_dev assay. It measures the average number of electrodes participating at the peak of a network spike (the peak of a temporally-clustered group of action potential firing across multiple electrodes) during a recording in a microelectrode array (MEA) using Axion Biosystems Maestro 768 channel amplifier with the AxIS adaptive spike detector. To collapse across multiple recordings made on days post-plating 5, 7, 9 and 12, the trapezoidal area-under-the-curve of the component is calculated.Data from the assay component CCTE_Shafer_MEA_dev_network_spike_peak was analyzed into 1 assay endpoint. This assay endpoint, CCTE_Shafer_MEA_dev_network_spike_peak, was analyzed in the negative analysis fitting direction relative to DMSO as the negative control and baseline of activity. Using a type of functional reporter, gain or loss-of-signal activity can be used to understand electrical activity.
On the day prior to culture, each well was coated thoroughly with 150 uL of 0.05% polyethyleneimine (PEI, Sigma Cat P3143) in 50 mM HEPES (Sigma Cat H7523) at a pH of 8. The plate was incubated at 37C for one hour. PEI was rinsed out with 500 uL of sterile water three times. Plates were stored at 4C until the day of culture. This culture was plated at a seeding density of 1.5 x 10^5 cells/well on a 48-well MEA plate, prepared as described above. Cells were administered via a 25 uL media/laminin ([…]; Sigma Cat L2020-1MG) drop directly onto the microelectrode array, as adding the cells with the laminin results in better attachment than pre-coating with laminin. After 2 hours, an additional 475 uL of cortical media was added and the cells returned to the incubator. Exposure starts at day 0 of plating and is continued over twelve days of network development until the experiment is terminated. Cells are fed with fresh medium on DIV 5 and 9, following the recordings on those days. The entire volume of media in the well is exchanged and any vehicle or compound treatment is renewed. Complete details are found in OP-NHEERL/ISTD/SBB/TJS/2015-03-r0 (available on request, email shafer.tim@epa.gov). Measurement of the electrical activity is non-invasive, and recordings can be made from the same plate over multiple different days of the culture. In cortical neurons, this allows for the measurement of extracellular action potentials over the period during which networks form in the MEA plate.
On to `CCOP(=O)(NC(C)C)Oc1ccc(SC)c(C)c1` (stereo not given), for which the call was inactive and the AC50 (as a rule, the concentration giving half of the maximal activity seen) is 51 µM (active). As to `CCOP(=S)(OCC)Oc1ccc([N+](=O)[O-])cc1`, the compound was called inactive.

On to `CC[C@H](C)[C@H]1O[C@]2(C=C[C@@H]1C)C[C@@H]1C[C@@H](C/C=C(\C)[C@@H](O[C@H]3C[C@H](OC)[C@@H](O[C@H]4C[C@H](OC)[C@@H](NC)[C@H](C)O4)[C@H](C)O3)[C@@H](C)/C=C/C=C3\CO[C@@H]4[C@H](O)C(C)=C[C@@H](C(=O)O1)[C@]34O)O2`, for which the concentration at half-maximal activity (AC50) was 106 nM (active) and 9.12 nM (active). The same measure, in the same setting: the result for `C[Si](Cn1cncn1)(c1ccc(F)cc1)c1ccc(F)cc1` reads 4.71 µM (active); that for `CC(C)[C@H](C(=O)O[C@H](C#N)c1cccc(Oc2ccccc2)c1)c1ccc(Cl)cc1`, 4.07 µM (active). In the case of `CCOP(=O)(SC(C)CC)N1CCSC1=O` (stereo not given), the compound was classed as inactive. Same read-out and setting: the value for `CCOP(=S)(OCC)SCCSCC` was “inactive”. On to `CCOP(=S)(OCC)Oc1cc(C)nc(C(C)C)n1`, for which the result was inactive and the half-maximal activity concentration (AC50) is 50 µM (active). On to `CCCSP(=O)(OCC)SCCC`, for which the concentration at half-maximal activity (AC50) is 50 µM (active) and 29.9 µM (active). As for `C#CCC1=C(C)C(OC(=O)C2C(C=C(C)C)C2(C)C)CC1=O` (stereo not given), the outcome was inactive.

Take `CCCCSP(=O)(SCCCC)SCCCC`: the AC50 was 31.8 µM (active) and 16 µM (active). For `CC1=NNC(=O)N(/N=C/c2cccnc2)C1`, the result was inactive. As for `CCOP(=S)(OCC)OC(Cl)C(Cl)(Cl)Cl` (stereo not given), the AC50 was 50 µM (active) and 20.2 µM (active). As for `COP(=O)(OC)C(O)C(Cl)(Cl)Cl` (stereo not given), the AC50 is 75.4 µM (active) and 15 µM (active). Consider `CC(C)=CC1C(C(=O)OCN2C(=O)C3=C(CCCC3)C2=O)C1(C)C` (stereo not given), for which the AC50 is 1.98 µM (active). With `CSC1=N[C@@](C)(c2ccccc2)C(=O)N1Nc1ccccc1`, the compound was called inactive. On the same count and under the same terms, the value for `CN1COCN(Cc2cnc(Cl)s2)C1=N[N+](=O)[O-]` was “inactive”; that for `CCCSP(=O)(OCC)Oc1ccc(Br)cc1Cl` (stereo not given) was “inactive”. As for `CCOP(=S)(Oc1cnc(C(C)(C)C)nc1)OC(C)C` (stereo not given), the AC50 was 85.8 µM (active) and 13 µM (active). Take `CCOP(=O)(OCC)Oc1cc(C)nc(C(C)C)n1`: the compound was classed as inactive. Regarding `C=C(C)[C@H]1Cc2c(ccc3c2O[C@@H]2COc4cc(OC)c(OC)cc4[C@@H]2C3=O)O1`, the half-maximal activity concentration (AC50) was 24.9 nM (active) and 16.5 nM (active). Regarding `C[N+]1(C)CCCCC1`, the AC50 was 15 µM (active). On to `COP(=O)(NC(C)=O)SC` (stereo not given), for which the call was inactive. Turning to `CN(C)[C@@H]1C(=O)C(C(N)=O)=C(O)[C@@]2(O)C(=O)C3=C(O)c4c(O)cccc4[C@@](C)(O)[C@H]3[C@H](O)[C@@H]12`, the AC50 was 50 µM (active).

As to `COP(=O)(OC)OC(Br)C(Cl)(Cl)Br` (stereo not given), the concentration at half-maximal activity (AC50) was 9.05 µM (active) and 11.9 µM (active). With `CON=C(C(=O)OC)c1ccccc1CON=C(C)c1cccc(C(F)(F)F)c1`, the concentration at half-maximal activity (AC50) is 871 nM (active) and 742 nM (active). Take `CCOC(=O)CC(SP(=O)(OC)OC)C(=O)OCC` (stereo not given): the compound was called inactive.

Regarding `CCOP(=S)(OCC)Oc1ccc2c(C)c(Cl)c(=O)oc2c1`, the AC50 is 50 µM (active). For `S=C1NCCN1`, the compound was called inactive.

Regarding `CC(C)N(C(=O)SCC(Cl)=C(Cl)Cl)C(C)C`, the AC50 was 15 µM (active). Turning to `CC(Oc1cccc(Cl)c1)C(=O)O` (stereo not given), the result was inactive. For `O=[N+]([O-])c1cc(C(F)(F)F)c(Cl)c([N+](=O)[O-])c1Nc1ncc(C(F)(F)F)cc1Cl`, the AC50 was 1.06 µM (active).

For `CC(=NC#N)N(C)Cc1ccc(Cl)nc1`, the compound was classed as inactive.
